{"source": "PubChem BioAssay (Tox21)", "target": "Thyrotropin receptor (Homo sapiens) (UniProt P16473)", "sequence (P16473 whole entry, looked up)": "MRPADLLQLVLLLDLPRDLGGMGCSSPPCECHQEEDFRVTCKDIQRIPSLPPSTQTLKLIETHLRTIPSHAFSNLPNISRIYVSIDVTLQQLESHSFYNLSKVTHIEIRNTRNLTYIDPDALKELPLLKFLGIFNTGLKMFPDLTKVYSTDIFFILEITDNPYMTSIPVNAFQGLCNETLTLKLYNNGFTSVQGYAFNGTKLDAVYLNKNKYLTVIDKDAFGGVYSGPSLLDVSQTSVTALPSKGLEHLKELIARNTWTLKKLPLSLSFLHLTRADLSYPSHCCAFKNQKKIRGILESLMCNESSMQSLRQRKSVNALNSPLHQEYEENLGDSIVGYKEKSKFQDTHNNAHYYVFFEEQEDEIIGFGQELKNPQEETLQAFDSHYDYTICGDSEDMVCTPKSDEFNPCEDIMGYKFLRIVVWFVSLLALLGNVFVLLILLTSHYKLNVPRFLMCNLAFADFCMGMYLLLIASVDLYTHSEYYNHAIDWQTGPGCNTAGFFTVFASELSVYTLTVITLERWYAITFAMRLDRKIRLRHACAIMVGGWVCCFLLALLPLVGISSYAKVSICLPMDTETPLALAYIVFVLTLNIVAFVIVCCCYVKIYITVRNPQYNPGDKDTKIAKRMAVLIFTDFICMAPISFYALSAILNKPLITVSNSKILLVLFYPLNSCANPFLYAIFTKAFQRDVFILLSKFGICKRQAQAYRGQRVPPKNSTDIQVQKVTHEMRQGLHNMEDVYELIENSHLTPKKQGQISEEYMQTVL", "assay": "qHTS assay to identify small molecule antagonists of the thyroid stimulating hormone receptor (TSHR) signaling pathway (AID 1259385); note: nearly all actives have a fitted effect of over 20% in size", "settings": "TSHR-HEK293 cAMP HTRF, TSH-stimulated antagonist mode; series mostly up to 92.4 µM", "how_it_was_run": "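TSHR-HEK293 cells (800/well) plated 18 h, then compounds with Ro20-1724 and TSH at 1.5 ng/mL final, 30 min at room temperature. cAMP quantified by HTRF (cAMP-d2/anti-cAMP-cryptate, 1 h); 15 concentrations in triplicate.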", "note": "Inconclusive results are not listed. A call without a number means that no potency is given here. Calls of active or inactive are those of the source. Calls come from the whole dose curve.", "data": [{"smiles": "N#CCCNCCC#N", "values": [{"measurement": "Potency", "value": "inactive"}]}]}
